IL-1B inflam inh: qHTS for Inhibitors of Inflammasome Signaling: IL-1-beta AlphaLISA Primary Screen; THP-1 LPS/ATP IL-1B secretion, AlphaLISA, 16 h; stronger effect = lower value; activity change, % at 57.5 µM; 360,000 compounds, 4.7% hits; in the data active = activity change below about -50%; inconclusive = mostly about -30% to -49%
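Secreted IL-1B measured by AlphaLISA bead assay after 16 h compound exposure of THP-1 cells; compounds (final up to 57.5 uM) added 1 h before LPS (250 ng/mL) and ATP (1.25 mM) stimulation; lower signal means less secretion.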
HT1080-NT tox: qHTS for induction of synthetic lethality in tumor cells producing 2HG: qHTS for the HT-1080-NT fibrosarcoma cell line | HT-1080-NT fibrosarcoma viability, CellTiter-Glo ATP luminescence, 48 h | Potency, µM (series often up to 46.1 µM), for inactives: at the top dose activity, negative = less viability, hits mostly cytotoxic | 360,000 compounds, 1.6% hits;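 also: NT is the 2HG producing partner of a matched IDH1 knockdown line; potency is read from the fitted curve at half-maximal effect; 0% = DMSO-treated cells and -100% = media-only wells without cells; nearly all actives have a fitted effect of over 55% in size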
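Compounds were tested in concentration-response format on HT-1080-NT cells for 48 hours at 37 degrees C. Cell viability came from CellTiter-Glo luminescence; curves were classified by r2, response magnitude and activity.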
DT40 TDP1 no CPT: qHTS for Inhibitors of human tyrosyl-DNA phosphodiesterase 1 (TDP1): qHTS in cells in absence of CPT. DT40 Tdp1-/- hTDP1 cells, no CPT, ATP luminescence, 48 h. Potency, µM (series often up to 46.2 µM), without a hit: at the highest dose activity change, negative = growth inhibition, most hits filed as inhibitors. 420,000 compounds, 15% hits. AID 686978, 2013; also: potency is read from the fitted curve at half-maximal effect; nearly all actives have a fitted effect of over 55% in size
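Cells were dispensed at 400 per well, compounds added by pin tool, plates incubated ≥48 hr at 37 °C, then CellTiter-Glo added for 30 min at room temperature before luminescence reading. Line: DT40 Tdp1-/- complemented with hTDP1; camptothecin omitted.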
DT40 TDP1 CPT: qHTS for Inhibitors of human tyrosyl-DNA phosphodiesterase 1 (TDP1): qHTS in cells in presence of CPT; chicken DT40 Tdp1-/-;hTDP1 cells + 20 nM CPT, ATP luminescence, 48 h; Potency, µM (doses to about 46.2 µM), inactives show at the top dose activity change, negative = growth inhibition, hits mostly inhibitors; 420,000 compounds, 12% hits; AID 686979, 2013; also: potency is read from the fitted curve at half-maximal effect; nearly all actives have a fitted effect of over 55% in size
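Chicken DT40 Tdp1-/- cells complemented with human TDP1, 400 cells/well, exposed to compounds plus 20 nM camptothecin for at least 48 h at 37 C; viability read as ATP content by CellTiter-Glo luminescence.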
HT1080 IDH1KD tx: qHTS for induction of synthetic lethality in tumor cells producing 2HG: qHTS for the HT-1080-IDH1KD cell line | HT-1080 IDH1 knockdown viability, ATP luminescence, 48 h | Potency, µM (titrated, usually from 46.1 µM), for inactives: at the top dose activity, negative = toxicity, actives largely listed as cytotoxic | 360,000 compounds, 2% hits | AID 686971, 2013;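 also: potency is read from the fitted curve at half-maximal effect; 0% = DMSO wells and -100% = cell-free medium wells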
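CellTiter-Glo luminescence after 48 h compound exposure at 37 degrees C of IDH1-knockdown HT-1080 cells in 5% FBS RPMI. %Activity scaled between DMSO wells and cell-free media wells, with curves fitted and assigned curve classes.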
The depositor's hits bear a star; ? = inconclusive; . = no result given; [ ] = remark or other dose. An excerpt weighted towards active compounds, which were near 19% of everything screened. Unless noted, calls follow the shape of the dose curve; as a rule, active = well fitted curve in the direction sought with a large enough effect; inconclusive = small, poorly fitted or top-dose-only effect, or another doubt; inactive = no such curve, though single readings can be large; an effect the other way counts as inactive or inconclusive. Unless noted, % is scaled to controls: 0 for no effect and ±100 for the full control effect.

SMILES	IL-1B inflam inh	HT1080-NT tox	DT40 TDP1 no CPT	DT40 TDP1 CPT	HT1080 IDH1KD tx
Cc1ccc(C)c(Cc2c(C)nc3c(C(=O)N4CCOCC4)cnn3c2C)c1	31	9%	22µM*	16µM*	-5%
Fc1ccccc1N1CCN(C2CCCN(Cc3cccc(C(F)(F)F)c3)C2)CC1 (stereo not drawn)	4	-25%	16µM*	?	-4%
O=C(N/N=C/c1ccccn1)c1cc(-c2ccncc2)nc2ccccc12	-24	9%	?	?	14%
CCOc1ccc(NC(=O)c2nc(S(=O)(=O)Cc3ccccc3C)ncc2Cl)cc1	.	.	0.71µM*	1µM*	.
COc1ccc(CNc2ncncc2-c2ccccc2CN(C)C)c(OC)c1	.	.	-23%	-22%	.
CCc1nc(-c2ccc(C)c(S(=O)(=O)N3CCN(c4ccc(C(C)=O)cc4)CC3)c2)no1	.	.	7.3µM*	13µM*	.
COc1ccccc1N(CC(=O)NCCSc1ccccc1)S(=O)(=O)c1ccc(C)cc1	.	.	16µM*	?	.
Cc1ccc(N=Nc2c(C)[nH]n(C(N)=S)c2=O)cc1	9	-20%	?	-16%	-4%
O=C(NCc1ccccc1C(F)(F)F)C1CC(c2ccccc2C(F)(F)F)=NO1 (stereo not drawn)	-62*	6%	?	?	-5%
COc1ccc(C(=O)Nc2nnc(S(=O)(=O)N(C)Cc3ccccc3)s2)cc1	12	1%	-12%	5%	14%
CCc1nn2c(=O)cc(COC(=O)c3ccc(NC(=O)COc4ccccc4C)cc3)nc2s1	.	.	-24%	12%	.
Cc1cccc(NC(=O)c2sc3nc4c(cc3c2N)CN(C(C)C)CC4)c1	.	.	?	21µM*	.
CCSc1ncc(Cl)c(C(=O)Nc2sc3c(c2C(=O)OC)CCCC3)n1	.	.	-8%	0%	.
CN=c1scc(-c2ccc([N+](=O)[O-])cc2)n1/N=C/c1ccco1	-10	17%	-11%	11%	?
CC1CCN(c2ccccc2NC(=O)c2ccc(Br)o2)CC1	0	-15%	?	16µM*	?
Cc1cc(=O)c(C(=O)NCCCc2ccncc2)c2n1-c1ccccc1SC(c1cccs1)C2 (stereo not drawn)	.	.	-19%	?	.
Cc1cc(N/N=C/c2ccccc2F)nc(NCc2ccccc2)n1	-4	-7%	12µM*	?	-4%
COc1cccc(Nc2nc(CN)cs2)n1	24	-2%	?	-21%	0%
CC1CCN(S(=O)(=O)c2cccc3cccnc23)CC1	0	-8%	-14%	7%	-5%
O=C(N/N=C\c1cccs1)c1ccccc1-n1cccc1	30	-2%	-17%	3%	0%
Cc1cc(C)c(S(=O)(=O)N2CCOC2CNC(=O)C(=O)NCc2cccnc2)c(C)c1 (stereo not drawn)	10	13%	16%	9%	10%
NC(=O)CC(NC(=O)c1cccc(Br)c1)c1ccc(N2CCC(N3CCCC3)CC2)c([N+](=O)[O-])c1 (stereo not drawn)	-1	8%	-19%	5%	9%
CC(=NNC(=S)N1CC2CCC(CC2)C1)c1ccccn1	41	-23%	0.018µM*	0.0082µM*	-17%
S=C(Cc1ccccc1)Nc1ccccc1	8	-1%	-7%	-27%	-9%
Cc1ccc(NC(=O)C2CCN(S(=O)(=O)c3cccc4nsnc34)CC2)cc1	.	.	?	-13%	.
SMILES	IL-1B inflam inh	HT1080-NT tox	DT40 TDP1 no CPT	DT40 TDP1 CPT	HT1080 IDH1KD tx
COc1ccccc1C(=O)Nc1c(C(=O)N(CCN(C)C)Cc2ccco2)oc2ccccc12	?	-3%	12µM*	9.2µM*	?
CC(=O)c1c(O)c(C)c(O)c2c1OC1=Cc3c(c(C)nn3C)C(=O)C12C (stereo not drawn)	10	7%	29µM*	16µM*	-2%
COCc1ccc(CN2CCOc3c(cc(-c4ccc(SC)cc4)cc3OC)C2)o1	.	.	-21%	1%[9.04 µM]	.
CO/N=C1\CN(c2nc3c(cc2F)c(=O)c(C(=O)O)cn3C2CC2)CC1CN (stereo not drawn)	.	.	4.6µM*	4.6µM*	.
O=C(Cn1c2[n+](c3ccc(C(F)(F)F)cc31)CCCCC2)Nc1ccc(Br)cc1	0	2%	5%	5%	9%
Cc1ccc(C(=O)CSc2nc(C)cc(C)c2C(=O)Nc2cccc(C)c2)cc1	.	.	?	21µM*	.
CCCCC1CCC(C(=O)N2CC(=O)Nc3ccc(Br)cc3C2c2ccc(F)cc2)CC1 (stereo not drawn)	.	.	13µM*	23µM*	.
CCc1ccccc1Nc1nn2c(=O)c3ccc(C(=O)NC4CCCCC4)cc3nc2s1	.	.	13µM*	10µM*	.
O=C(c1noc2c1CCCCC2)N1CCN(c2cccc(C(F)(F)F)c2)CC1	.	.	16µM*	?	.
CCOC(=O)CN1C(=O)N[C@@H](CCc2ccccc2)[C@H](C(=O)OC)[C@H]1C	-6	-1%	-20%	-11%	-7%
CC1(C(=O)N/N=C/c2ccc([N+](=O)[O-])o2)CC1(Br)Br (stereo not drawn)	-90*	?	10µM*	13µM*	?
O=C1C2CC3N1CCC31c3ccccc3-n3c1c2ccc3=O (stereo not drawn)	11	2%	?	?	8%
Cc1ccc(NC(=O)CC2SC3=NCCCN3C2=O)c(C)c1 (stereo not drawn)	0	1%	16µM*	9.2µM*	0%
Cn1c(=O)n(Cc2ccc(Cl)cc2)c(=O)c2c1nc1n2CCN1Cc1ccco1	-1	-10%	15µM*	?	1%
CC(C)Cc1nc2cc(NS(=O)(=O)N(C)C)cc(C(=O)N3CCSCC3)c2n1C	.	.	2%	-3%[9.04 µM]	.
COc1ccc(-c2noc(CN3CCN(c4ccccc4)CC3)n2)cc1	17	-16%	-22%	?	-11%
COc1ccc(C(C(=O)NC(C)(C)C)N(Cc2cccs2)C(=O)CCC(=O)Nc2cc(C)on2)cc1 (stereo not drawn)	29	5%	?	?	-5%

Screening data from PubChem.
